Reference: PubChem BioAssay AID588351 (The Scripps Research Institute Molecular Screening Center, 2011)
Out of some 1,900 compounds screened, about 1,600 (84%) were called active.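 Rule for the calls: active = mean activation above a set limit taken from the primary screen (cut at about 8% in these data); inactive = the rest.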 So high a share suggests a set chosen from earlier hits. A selection follows.

Experiment: FXN GAA850 promoter activators in reporter cells, confirmation, cell-based, luminescence, HEK293 lucGAA850, triplicate (AID 588351);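 note: 0% = DMSO wells and 100% = 10 µM SAHA wells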
Settings: HEK293 lucGAA850 FXN promoter luciferase reporter, 24 h; at 6 µM; stronger effect = higher value
With `CC(C)(C)c1ccc(OC(=O)N2CCCCC2)cc1` the activation was 35% (active).
